Our source for the Potency, cell number change and lipid storage change, negative = inhibition values is PubChem BioAssay AID2685 (National Center for Advancing Translational Sciences (NCATS), 2010).

In all, about 320,000 compounds went through this assay and about 2,100 (0.66%) were called active. About 53% were inconclusive and are not listed. Calls follow the shape of the dose curve; as a rule, active = well fitted inhibition curve with a large enough effect in the signal ratio, with a control signal flat (not every such curve was filed as active); inconclusive = small, poorly fitted or top-dose-only effect, or effect the other way, or a change in a side signal; inactive = flat fitted curve, though single readings scatter; the % refers to the signal ratio. This excerpt belongs to a sample that is enriched for actives.
Potency is read from the fitted curve at half-maximal effect.

The nature of this test: qHTS Assay for Lipid Storage Modulators in Drosophila S3 Cells.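 As to cell number change: cells counted by Cell Tracker Red CMTPX staining in the red channel.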 As to lipid storage change, negative = inhibition: % is scaled to controls: 0 for no effect and ±100 for the full control effect. Conditions: BODIPY lipid droplet fluorescence, 18-24 h, cells fed with added oleic acid; cell number change: measured here: cell count max response; series mostly up to 46.1 µM. The gist of the method:
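Laser-scanning cytometry quantifies lipid droplet accumulation (500–530 nm total intensity; droplet/cell object ratio) in oleic acid-fed (400 uM added) Drosophila S3 cells treated with a concentration series. 20 uM Triacsin C defined 100% inhibition.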
In general terms: Quantitative high-throughput screening tests each substance at several concentrations.
In the case of `COc1ccc(CN(CC(=O)NC2CCCC2)C(=O)CCC(=O)Nc2cc(C)on2)cc1`, the Potency result is “inactive” and the cell number change is 2.01%.
The like results for `COc1ccc(C2(c3ccc(OC)cc3)NC(=O)N(CC(=O)Nc3ccccc3)C2=O)cc1` were, in that order, “inactive” and 10.9%.
The like results for `Cc1cccc(C(=O)Nc2ccc(N3CCN(S(C)(=O)=O)CC3)cc2)c1` were, in that order, “inactive” and 1.55%.
The like results for `COc1ccc(OCc2cc(C(=O)N(C)C(C)c3ccon3)no2)c(Cl)c1` (stereo unspecified) were, in that order, “inactive” and -9.97%.
Take `Cc1cc(O)ccc1NS(=O)(=O)c1ccc2c3c(cccc13)C(=O)N2`: the Potency was 0.366 µM (active) and the cell number change was -0.855%.
With `O=C(COC(=O)c1cc2ccccc2o1)c1ccccc1`, the Potency result was “inactive” and the cell number change is -6.43%.
The matching figures for `O=S(=O)(NCc1ccccc1)c1ccc(-n2cccn2)cc1`: “inactive” and -18%.
The like results for `O=C(NC(Cc1ccccc1)C(=O)O)/C(=C\c1ccccc1)NC(=O)c1ccco1` (stereo unspecified) were, in that order, “inactive” and -6.67%.
The matching figures for `O=C(CS(=O)(=O)c1ccccc1)Nc1ncc([N+](=O)[O-])s1`: “inactive” and -6.25%.
With `O=C1c2ccccc2C(=O)c2c(NCCCN(CCO)CCO)cccc21`, the cell number change stood at 7.53% and the lipid storage change, negative = inhibition was 13.2% [at 9.22 µM] (inactive).
As for `Cc1ccc(S(=O)(=O)N2CCN(C(=O)COC(=O)Cc3ccc(F)cc3)CC2)c(C)c1`, the Potency entry was “inactive” and the cell number change came to -6.09%.
The like results for `O=C(Nc1ccccc1)Nc1n[nH]c2nnc(-c3ccccc3)c(-c3ccccc3)c12` were, in that order, “inactive” and 9.52%.
As to `COc1cc2[nH]c(=O)n(Cc3ccc(C(=O)N4CCC(N5CCCCC5)CC4)cc3)c(=O)c2cc1OC`, the Potency was 0.411 µM (active) and the cell number change amounted to -3.59%.
Regarding `O=C(CCl)N1c2ccccc2SCC1c1ccccc1` (stereo unspecified), the Potency is 1.03 µM (active) and the cell number change was -4.27%.
The matching figures for `COc1ccc(OC)c(NC(=O)C2CCCCC2C(=O)O)c1` (stereo unspecified): “inactive” and 2.85%.
The like results for `CC(=O)c1cccc(NC(=O)NC2CCCc3ccccc32)c1` (stereo unspecified) were, in that order, “inactive” and -3.38%.
The like results for `Cc1cc(NC(=O)COC(=O)CSc2nc3cc(Cl)ccc3n2Cc2ccccc2)no1` were, in that order, “inactive” and -15.1%.
As to `O=C(Nc1ccc(C(=O)N2CCOCC2)cc1)c1cnn2c(C(F)F)cc(-c3ccccc3)nc12`, the Potency entry is “inactive” and the cell number change is 19.9%.
The matching figures for `Cc1ccc(CSc2nnc([C@@H]3CCCN3C(=O)OC(C)(C)C)o2)cc1`: “inactive” and 17.7%.
The matching figures for `CC(C)c1ccc(NC(=O)N2CCOCC2)cc1`: “inactive” and -1.06%.
The like results for `O=C1/C(=C/c2ccc(Cl)cc2)SC(=S)N1CCC(=O)N1CCCCC1CCO` (stereo unspecified) were, in that order, “inactive” and -22.1%.
With `Cc1cc(C)c(S(=O)(=O)/N=C2\C=C(Nc3ccc(C(=O)O)cc3)C(=O)c3ccccc32)c(C)c1`, the Potency was 0.92 µM (active) and the cell number change was 11.7%.
Consider `CCCCn1c(N)c(N(CC)C(=O)c2ccc([N+](=O)[O-])c(C)c2)c(=O)[nH]c1=O`, for which the Potency entry is “inactive” and the cell number change was 6.41%.
The like results for `CC(NC(=O)c1ccccc1NC(=O)CN1CCN(c2ccccc2O)CC1)c1ccccc1` (stereo unspecified) were, in that order, 8.2 µM (active) and 14.4%.
For the compound `COc1ccc(S(=O)(=O)N2CCCC(C(=O)N3CCCCCC3)C2)cc1` (stereo unspecified), the Potency result was “inactive”.
Consider `COc1ccc(C(c2sc3nc(C)nn3c2O)N2CCc3ccccc3C2)cc1` (stereo unspecified), for which the Potency entry was “inactive”.
`COC(=O)C1CCN(C(=O)c2ccc(Cl)c(S(=O)(=O)NCc3cccnc3)c2)CC1`: the Potency entry was “inactive” and the cell number change was determined as 20.6%.
The matching figures for `CN(C(=O)c1ccc(NC(=O)c2ccco2)cc1)c1ccccc1`: 8.2 µM (active) and 5.45%.
The matching figures for `CC(C)Nc1ccc(C(CC(N)=O)NC(=O)Cc2cccc3ccccc23)cc1[N+](=O)[O-]` (stereo unspecified): “inactive” and 1.26%.
The matching figures for `COCC(=O)Nc1nc(-c2ccc(-c3ccccc3)cc2)cs1`: “inactive” and 7.77%.
With `O=C(O)c1cc(-c2ccccc2Cl)n(-c2ccccc2)n1`, the Potency entry is “inactive” and the cell number change is 19.7%.
The like results for `O=C(Nc1ccc2ccccc2c1)c1ccc2[nH]c(=O)c(=O)[nH]c2c1` were, in that order, “inactive” and -10.4%.
On to `Nc1ccccc1C(=O)NNc1c2ccccc2nc2ccccc12`, for which the Potency entry was “inactive” and the cell number change came to -7.95%.
On to `CCC(C)[C@H](NC(=O)NCc1cccc(OC)c1)C(=O)O` (stereo partly specified), for which the Potency was 6.51 µM (active) and the cell number change was 1.61%.
The like results for `Cc1cccc(NC(=O)CCS(=O)(=O)c2ccccc2)n1` were, in that order, “inactive” and 3.85%.
`c1ccc(-c2nc(-c3nccc4ccccc34)oc2-c2ccccc2)cc1`: the Potency entry was “inactive” and the cell number change was -5.47%.
The matching figures for `Cc1ccnc(NC(=O)c2ccc([N+](=O)[O-])s2)c1`: 11.2 µM (active) and -22%.
In the case of `Cc1ccc(C(=O)O)cc1S(=O)(=O)N1CCC(C(=O)O)CC1`, the Potency entry is “inactive” and the cell number change was -0.135%.
In the case of `Oc1ccccc1N1CCN(c2ncnc3scc(-c4ccccc4)c23)CC1`, the Potency is 0.92 µM (active) and the cell number change is -12.6%.
The like results for `O=C(OCC(=O)N(C1CCCCC1)C1CCCCC1)c1ccc(O)cc1` were, in that order, “inactive” and 3.31%.
Turning to `CNC(=O)c1oc(-c2ccc(Cl)cc2)nc1C`, the Potency was 2.59 µM (active).
For `CC(Oc1ccc2c3c(c(=O)oc2c1)CCC3)C(=O)NCc1ccccn1` (stereo unspecified), the Potency entry was “inactive” and the cell number change is 1.9%.
The like results for `Cc1ccc(C)c(Cn2c3ccccc3c3cnn(CC(=O)NCc4ccccn4)c(=O)c32)c1` were, in that order, “inactive” and 21.8%.
The like results for `CCCCOC(=O)c1ccc(Nc2ncnc3nc[nH]c23)cc1` were, in that order, “inactive” and 2.99%.
As to `O=C(NCCCN1CCOCC1)C(=O)NCCc1ccccc1`, the Potency result is “inactive” and the cell number change was -0.52%.
The matching figures for `COc1cccc(NC(=O)CC2C(=O)NC3CCCCC3N2C(=O)c2ccc(F)cc2)c1` (stereo unspecified): “inactive” and 36.9%.
The like results for `CCN(CC)S(=O)(=O)c1cc(C(=O)Nc2cc(C)on2)c(Cl)cc1Cl` were, in that order, “inactive” and -16.4%.
On to `CC1=NN(C(N)=S)C(=O)C1N=Nc1ccccc1C` (stereo unspecified), for which the Potency entry is “inactive” and the cell number change is 2.36%.
For `CC(=O)Nc1nc(-c2cccs2)cs1`, the Potency entry is “inactive” and the cell number change is -17%.
The matching figures for `CCc1nnc(NC(=O)C2CC(=O)N(C3CCCC3)C2)s1` (stereo unspecified): “inactive” and 8.4%.
Regarding `Cc1ccc(NC(=O)N2CCCC(C(=O)O)C2)cc1` (stereo unspecified), the Potency result was “inactive” and the cell number change was -2.63%.
Turning to `COc1ccc(C(=O)NN)cc1`, the Potency entry was “inactive” and the cell number change was 15%.
With `O=C(Nc1ccc(O)cc1)N1CCOCC1`, the Potency entry is “inactive” and the cell number change stood at 20%.
In the case of `CNC(=O)c1ccc(NC(=O)Cc2ccc(S(=O)(=O)N3CCOCC3)s2)cc1`, the Potency result is “inactive”.
As to `O=C(NN1C(=O)C2C3C=CC(C4CC34)C2C1=O)c1ccc(Cl)c(Cl)c1` (stereo unspecified), the Potency result was “inactive” and the cell number change was 1.92%.
As for `CCOc1ccc(N2CC(C(=O)NCc3nnnn3-c3ccc(C)c(C)c3)CC2=O)cc1` (stereo unspecified), the Potency result is “inactive” and the cell number change is 12.6%.
`Cc1c2ccccc2nc2c(F)c(NC(C)C)c(F)c(F)c12`: the Potency is 20.6 µM (active) and the cell number change is -3.77%.
Regarding `O=C(c1cc(COc2ccccc2)on1)N1CCCC(OCc2cccnc2)C1` (stereo unspecified), the Potency was 1.03 µM (active).
